Data on two compounds can be found in PubChem BioAssay (NCATS).

Records with an inconclusive call do not appear. The source made the active and inactive calls. Calls follow the shape of the dose curve; as a rule, active = well fitted curve in the direction sought with a large enough effect; inconclusive = small, poorly fitted or top-dose-only effect, or another doubt; inactive = no such curve, though single readings can be large; an effect the other way counts as inactive or inconclusive.

Test [1] is described as follows: Panc-1005 Cancer Cell Toxicity qHTS against the NCATS CANVASS Library (AID 1347349). Also: nearly all actives have a fitted effect of over 60% in size. The procedure, abridged: (§1)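 Toxicity is measured over 72 h of compound exposure at 37 degrees C under 5% CO2. Each well holds 1000 cells, pre-incubated for 4 hours before dosing across an 11-point range. CellTiter-Glo luminescence gives viability.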
For orientation: qHTS replaces the single test concentration by a dilution series.

A short description of test [2]: SW1088 Cancer Cell Toxicity qHTS against the NCATS CANVASS Library (AID 1347350). Also: nearly all actives have a fitted effect of over 75% in size. In a few lines:
as §1

Test [3] in a line: U-118MG Cancer Cell Toxicity qHTS against the NCATS CANVASS Library (AID 1347351). The procedure, abridged: as §1
Test [4] in a line: COV-362 Cancer Cell Toxicity qHTS against the NCATS CANVASS Library (AID 1347352). In a few lines: (§2)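 Cells were seeded at 1000 per well and allowed to settle 4 hours at 37 degrees C before pin transfer of compounds as an 11-point series. Viability was read by CellTiter-Glo luminescence after 72 hours' exposure.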
The nature of test [5]: A2780 Cisplatin Sensitive Ovarian Cancer Cell Toxicity qHTS against the NCATS CANVASS Library (AID 1347353). Also: nearly all actives have a fitted effect of over 60% in size. Conditions: A2780 ovarian cancer viability, ATPLite luminescence, 72 h; at 46.1 µM (top of the series). The procedure, abridged:
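A2780 cisplatin-sensitive cells (750 per well) were seeded, left 4 h at 37 °C, then pin-dosed in an 11-point series. After 72 h at 37 °C/5% CO2, viability was measured as ATPLite luminescence.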

Test [6] is described as follows: UWB1.289-WTBRCA1 Cancer Cell Toxicity qHTS against the NCATS CANVASS Library (AID 1347354). The procedure, abridged: as §2
Test [7] in a line: HPAF-II 24hr Apoptosis Induction qHTS against the NCATS CANVASS Library (AID 1347356). In a few lines:
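HPAF-II cells (500/well) in DMEM + 10% FBS were treated with an 11-point compound series for 24 hours at 37 degrees C. Caspase-3/7 activity was then read by Caspase-Glo DEVD luminescence after 15 min.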

Test [8] is described as follows: HEK293 18hr Apoptosis Induction qHTS against the NCATS CANVASS Library (AID 1347357). In a few lines:
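Caspase-Glo 3/7 luminescence (15 min, room temperature) measured apoptosis after an 18-hour, 37 degrees C exposure of HEK293 cells (500 cells/well) to compounds in 11 points.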

Test [9] can be described thus: HPAF-II 12hr Apoptosis Induction qHTS against the NCATS CANVASS Library (AID 1347358). In a few lines:
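HPAF-II cells (500/well, DMEM + 10% FBS) were exposed to compounds for 12 hours at 37 degrees C. Caspase-3/7 activity was then read by Caspase-Glo 3/7 luminescence after 15 min at room temperature.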

Test [10] is described as follows: HEK293 24hr Apoptosis Induction qHTS against the NCATS CANVASS Library (AID 1347359). In a few lines: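 HEK293 cells (500/well, DMEM + 10% FBS) were exposed to compounds in an 11-point series for 24 hours at 37 degrees C, then caspase-3/7 activity was read by Caspase-Glo DEVD luciferase luminescence after 15 min.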
The nature of test [11]: HPAF-II 18hr Apoptosis Induction qHTS against the NCATS CANVASS Library (AID 1347360). The procedure, abridged:
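Caspase-3/7 activation was measured with luminescent Caspase-Glo 3/7 reagent (15 min, RT) in HPAF-II cancer cells (500 cells/well). Before detection, cells had been treated for 18 h at 37 C with compounds (11 points).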

Test [12] in a line: HEK293 12hr Apoptosis Induction qHTS against the NCATS CANVASS Library (AID 1347361). The procedure, abridged:
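HEK293 cells (500/well, DMEM + 10% FBS) were exposed to natural products across an 11-point series for 12 hours at 37 degrees C. Caspase-3/7 activity was then measured with DEVD luciferase luminescence after 15 min at room temperature.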

The target in test [13] is Luciferin 4-monooxygenase (Photinus pyralis) (UniProt P08659). In words: Firefly luciferase counterscreen qHTS: Assay Interference Panel against the NCATS CANVASS Library (AID 1347363). The procedure, abridged:
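Purified P. pyralis luciferase was added to compounds (11-point series) preincubated 15 min at room temperature with substrate containing 0.013 mM D-luciferin and 0.013 mM ATP; luminescence was read after 5 min.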

Test [14] is described as follows: KB-8-5-11 Cancer Cell Toxicity qHTS against the NCATS CANVASS Library (AID 1347364). Also: nearly all actives have a fitted effect of over 75% in size. The procedure, abridged:
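KB-8-5-11 cells (500/well) in DMEM + 10% FBS were exposed to compounds in an 11-point qHTS series for 72 hr at 37C, 5% CO2. Viability was read by CellTiter-Glo luminescence.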

Test [15] in a line: SDT Cancer Cell Toxicity qHTS against the NCATS CANVASS Library (AID 1347365). Also: nearly all actives have a fitted effect of over 60% in size. Also: potency is read from the fitted curve at half-maximal effect. The procedure, abridged:
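SDT canine glioma cells (500 cells/well) were exposed to compounds in an 11-point series for 72 hr at 37C, 5% CO2; viability was read as ATP content by CellTiterGlo luminescence.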

The nature of test [16]: KB-3-1 Cancer Cell Toxicity qHTS against the NCATS CANVASS Library (AID 1347366). Also: nearly all actives have a fitted effect of over 75% in size. The settings on record: KB-3-1 viability, CellTiter-Glo luminescence, 72 h; at 46.1 µM (top of the series). In a few lines:
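CellTiter-Glo luminescence measured viability after 72 h at 37C. KB-3-1 cells were seeded at 500 per well in DMEM/10% FBS.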

The nature of test [17]: qHTS for ATAD5 Agonist screened against the NCATS CANVASS Library (AID 1347367).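 Also: luciferase reporter driven by ATAD5 which rises upon DNA damage.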 The procedure, abridged: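 Genotoxicity via ATAD5-luciferase luminescence after 16 h compound exposure (11-point series) at 37C in HEK293T-ATAD5 cells. CellTiter-Fluor viability read precedes the luminescence read; MMS serves as positive control.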
A short description of test [18]: G06 Cancer Cell Toxicity qHTS against the NCATS CANVASS Library (AID 1347368). Also: nearly all actives have a fitted effect of over 60% in size. Also: potency is read from the fitted curve at half-maximal effect. The procedure, abridged: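 G06 dog glioma cells seeded at 500 cells/well were exposed to compounds (11-point qHTS series) for 72 hr at 37C, 5% CO2; viability read as ATP content by CellTiterGlo luminescence.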
Test [19] is described as follows: qHTS for ATAD5 Antagonist screened against the NCATS CANVASS Library (AID 1347370).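 Also: HEK293T cells carrying an ATAD5 luciferase reporter co-treated with 10 µM 5-fluorouridine; nearly all actives have a fitted effect of over 65% in size.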 The procedure, abridged: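 HEK293T cells with a stably integrated ATAD5-controlled luciferase reporter were exposed to compounds (11-pt) alongside 10 uM 5-fluorouridine as ATAD5 stabilizer for 16hr at 37C. Viability was read by CellTiter-Fluor fluorescence, then ATAD5 by luminescence.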

The nature of test [20]: MCF7 Cancer Cell Toxicity qHTS against the NCATS CANVASS Library (AID 1347369). Also: potency is read from the fitted curve at half-maximal effect. The settings on record: MCF7 viability, ATP luminescence (CellTiter-Glo), 72 h. The procedure, abridged:
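Cytotoxicity was measured as CellTiterGlo luminescence (ATP) after 72 h at 37 °C. The cells were MCF7 at 500 per well, with an 11-point compound concentration series.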

Luciferin 4-monooxygenase (Photinus pyralis), sequence (P08659 whole entry, looked up): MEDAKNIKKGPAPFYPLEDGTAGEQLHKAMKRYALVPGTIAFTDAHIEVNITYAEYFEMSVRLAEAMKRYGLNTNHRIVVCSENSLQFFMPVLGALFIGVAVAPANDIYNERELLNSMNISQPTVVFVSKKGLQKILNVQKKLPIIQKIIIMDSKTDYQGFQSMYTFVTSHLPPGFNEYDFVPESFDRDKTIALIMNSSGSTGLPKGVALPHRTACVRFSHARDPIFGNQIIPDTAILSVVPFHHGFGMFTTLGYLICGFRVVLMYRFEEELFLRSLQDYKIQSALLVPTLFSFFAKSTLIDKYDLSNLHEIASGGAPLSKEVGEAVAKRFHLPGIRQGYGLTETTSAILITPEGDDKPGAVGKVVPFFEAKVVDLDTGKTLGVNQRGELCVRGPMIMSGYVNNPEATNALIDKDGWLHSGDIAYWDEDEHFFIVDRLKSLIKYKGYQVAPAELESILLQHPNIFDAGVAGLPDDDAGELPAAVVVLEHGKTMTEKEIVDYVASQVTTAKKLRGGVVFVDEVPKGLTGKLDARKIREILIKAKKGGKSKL

Turning to `O=C(O)c1cc(O)c(O)c(O)c1`, the result in test [1], in [2], in [3], in [4], in test [5] and in [6] was inactive. Besides, the result in [7], in test [8], in [9], in test [10], in test [11] and in [12] was inactive. The compound was called inactive in test [13], in test [14], in test [16], in test [17] and in test [19]. Besides, the Potency entry in [15] and in test [18] was “inactive” throughout.

As to `O=c1cc(-c2ccccc2)oc2c(O)c(O)ccc12`, the compound was classed as inactive in test [7], in [8], in test [9], in test [10], in test [11] and in [12]. The Potency was 4.18 µM (active) in test [15], 9.35 µM (active) in test [18] and 13.1 µM (active) in [20].
